# Experiment: Primary imaging screen for DUSP6 inhibitors that restore phospho-Erk in transfected HeLa cells, chemical complementation (AID 609)
# Conditions: HeLa MKP-3 transfected, phospho-Erk imaging KS statistic; measured here: cell density z-score; at 10 µM; cells stimulated with TPA for 15 min
row,SMILES,z-score
1,Cc1nc(SCC(=O)c2ccccc2)c(C#N)c(-c2ccco2)c1C(=O)NCc1ccco1,0.205
2,CC(=O)C(=[N+]=[N-])C(=O)NCc1ccccc1,0.378
3,CNC(=O)c1ncnnc1N(C)C(=O)NCc1ccccc1,0.229
4,CCCCNC(=O)c1c(N)n(/N=C/c2cccnc2)c2nc3ccccc3nc12,1.68
5,Cc1ccnc(N2CCN(c3c4c(c(C#N)c5nc6ccccc6n35)CCC4)CC2)c1,-0.195
6,CC(C)Cc1[nH]c(=O)c(C#N)c2c1CCCC2,-1.11
7,CCOC(=O)c1c(C)n(C)c2ccc(OC)c(NC(=O)CN3CCCCC3)c12,-1.53
8,CSc1nc(N)nc(SCC(=O)OC(C)C)c1C#N,-1.22
9,CC(=O)N/C(=N/c1nc(C)cc(C)n1)Nc1ccc(NC(C)=O)cc1,1.7
10,Cc1ccccc1OCC(O)Cn1c(N2CCN(c3ccccc3)CC2)nc2c1c(=O)[nH]c(=O)n2C (stereo not given),-0.379
11,CCCOc1ccc(Cc2nn[nH]n2)cc1,-1.6
12,CC1CN(C2CCN(C(=O)c3ccccc3Cl)CC2)CC(C)O1 (stereo not given),-0.321
13,CCOc1nnnc2c1sc1nc(N3CCOCC3)c3c(c12)CC(C)(C)OC3,-0.458
14,CCN(CC)CCNc1nc2c(c(=O)[nH]c(=O)n2C)n1CCOc1ccccc1,0.0299
15,NC(=O)CSc1c[nH]c2ccccc12,-1.08
16,C=CCn1c(-c2ccccc2)n[nH]c1=S,-1.14
17,CN1C(=O)N(c2ccccc2)C(Nc2nncs2)C1(C)C (stereo not given),-0.342
18,COc1ccc(/C=N/n2cncn2)cc1CSc1ccccn1,-0.741
19,COc1cc([C@@H]2[C@H]3CNCC=C3C(C#N)=C(N)C2(C#N)C#N)ccc1OC(C)C,-0.404
20,Nc1nnc(Cc2ccc(Cl)c(Cl)c2)s1,0.377

row,SMILES,z-score
1,CCCOc1ccc(/C(O)=C2/C(=O)C(=O)N(CCN3CCOCC3)C2c2ccccc2)cc1 (stereo not given),-0.109
2,CC(C)C1Cc2c(C#N)c(N)n(C)c(=S)c2CO1 (stereo not given),-0.967
3,CNC(=O)C1CC(=O)N(Cc2ccccc2)C(=Nc2ccc(OC)cc2)S1 (stereo not given),-1.18
4,CCCOc1ccc(C2NC(=O)NC2=O)cc1 (stereo not given),-0.563
5,COC(=O)c1[nH]c2cc(OC)ccc2c1NC(=O)CCN1CCCC(C)(C)C1,-0.606
6,Cc1cc(OCCN2CCOCC2)nc2ccccc12,0.234
7,CC(C)Nc1nc(NC(C)C)nc(N(C)n2cnnc2)n1,0.189
8,COc1ccc(OC)c(C(O)c2coc3ccc(O)c(CN4CCOCC4)c23)c1 (stereo not given),-0.303
9,Cc1c([C@H]2[C@@H](CC#N)C2(C)C)c2ccccc2n1C,-0.588
10,CC1=C(C(=O)Nc2ccccc2)C(c2ccncc2)C(C#N)=C(SCC(=O)NC(C)C)N1 (stereo not given),-0.265
11,CCCCCc1ccc(-c2ccc(=O)[nH]n2)cc1,1.16
12,O=C(C1=C(O)C(=O)N(CCN2CCOCC2)C1c1cccnc1)c1cc2ccccc2o1 (stereo not given),-0.44
13,CCCCNC(=O)c1cc2n(n1)C(C(F)(F)F)CC(c1ccccc1)N2 (stereo not given),-0.754
14,CCCC1C2C(=O)N(c3ccccc3OC)C(=O)C2ON1c1ccccc1 (stereo not given),1.11
15,CCOC(=O)C1=C(C)NC(=O)NC1c1ccc2c(c1)OCO2 (stereo not given),0.562
16,O=C(c1cccc(Cl)c1)N1CCN(C(=O)c2ccccc2F)CC1,-0.228
17,Cc1noc(NS(=O)(=O)c2ccc(NC(=O)COc3ccccc3)cc2)c1C,-0.876
18,Cc1nc(NCCN)c(C#N)c2c1COC(C)(C)C2,-0.432
19,Cn1c(=NCC(O)COc2ccccc2)sc2ccccc21 (stereo not given),0.424
20,COc1ccc(-c2nn3c(C4CCCCC4)nnc3s2)cc1OC,-0.887

# Same assay, conditions: HeLa MKP-3 transfected, phospho-Erk imaging KS statistic; measured here: nuclear c-Myc green intensity z-score; at 10 µM; cells stimulated with TPA for 15 min
row,SMILES,z-score
1,Cc1nc(SCC(=O)c2ccccc2)c(C#N)c(-c2ccco2)c1C(=O)NCc1ccco1,-0.115
2,CC(=O)C(=[N+]=[N-])C(=O)NCc1ccccc1,-1.15
3,CNC(=O)c1ncnnc1N(C)C(=O)NCc1ccccc1,0.0819
4,CCCCNC(=O)c1c(N)n(/N=C/c2cccnc2)c2nc3ccccc3nc12,-0.352
5,Cc1ccnc(N2CCN(c3c4c(c(C#N)c5nc6ccccc6n35)CCC4)CC2)c1,1.1
6,CC(C)Cc1[nH]c(=O)c(C#N)c2c1CCCC2,0.566
7,CCOC(=O)c1c(C)n(C)c2ccc(OC)c(NC(=O)CN3CCCCC3)c12,-1.22
8,CSc1nc(N)nc(SCC(=O)OC(C)C)c1C#N,-0.698
9,CC(=O)N/C(=N/c1nc(C)cc(C)n1)Nc1ccc(NC(C)=O)cc1,-1.09
10,Cc1ccccc1OCC(O)Cn1c(N2CCN(c3ccccc3)CC2)nc2c1c(=O)[nH]c(=O)n2C (stereo not given),-1.18
11,CCCOc1ccc(Cc2nn[nH]n2)cc1,0.733
12,CC1CN(C2CCN(C(=O)c3ccccc3Cl)CC2)CC(C)O1 (stereo not given),-1.49
13,CCOc1nnnc2c1sc1nc(N3CCOCC3)c3c(c12)CC(C)(C)OC3,-0.399
14,CCN(CC)CCNc1nc2c(c(=O)[nH]c(=O)n2C)n1CCOc1ccccc1,-1.12
15,NC(=O)CSc1c[nH]c2ccccc12,0.978
16,C=CCn1c(-c2ccccc2)n[nH]c1=S,2.62
17,CN1C(=O)N(c2ccccc2)C(Nc2nncs2)C1(C)C (stereo not given),0.524
18,COc1ccc(/C=N/n2cncn2)cc1CSc1ccccn1,0.803
19,COc1cc([C@@H]2[C@H]3CNCC=C3C(C#N)=C(N)C2(C#N)C#N)ccc1OC(C)C,-0.17
20,Nc1nnc(Cc2ccc(Cl)c(Cl)c2)s1,1.31

row,SMILES,z-score
1,CCCOc1ccc(/C(O)=C2/C(=O)C(=O)N(CCN3CCOCC3)C2c2ccccc2)cc1 (stereo not given),0.153
2,CC(C)C1Cc2c(C#N)c(N)n(C)c(=S)c2CO1 (stereo not given),0.261
3,CNC(=O)C1CC(=O)N(Cc2ccccc2)C(=Nc2ccc(OC)cc2)S1 (stereo not given),-0.897
4,CCCOc1ccc(C2NC(=O)NC2=O)cc1 (stereo not given),1.62
5,COC(=O)c1[nH]c2cc(OC)ccc2c1NC(=O)CCN1CCCC(C)(C)C1,-0.827
6,Cc1cc(OCCN2CCOCC2)nc2ccccc12,-1.97
7,CC(C)Nc1nc(NC(C)C)nc(N(C)n2cnnc2)n1,-1.82
8,COc1ccc(OC)c(C(O)c2coc3ccc(O)c(CN4CCOCC4)c23)c1 (stereo not given),0.452
9,Cc1c([C@H]2[C@@H](CC#N)C2(C)C)c2ccccc2n1C,0.872
10,CC1=C(C(=O)Nc2ccccc2)C(c2ccncc2)C(C#N)=C(SCC(=O)NC(C)C)N1 (stereo not given),0.666
11,CCCCCc1ccc(-c2ccc(=O)[nH]n2)cc1,-0.256
12,O=C(C1=C(O)C(=O)N(CCN2CCOCC2)C1c1cccnc1)c1cc2ccccc2o1 (stereo not given),2.22
13,CCCCNC(=O)c1cc2n(n1)C(C(F)(F)F)CC(c1ccccc1)N2 (stereo not given),-0.242
14,CCCC1C2C(=O)N(c3ccccc3OC)C(=O)C2ON1c1ccccc1 (stereo not given),1.02
15,CCOC(=O)C1=C(C)NC(=O)NC1c1ccc2c(c1)OCO2 (stereo not given),0.385
16,O=C(c1cccc(Cl)c1)N1CCN(C(=O)c2ccccc2F)CC1,-0.0273
17,Cc1noc(NS(=O)(=O)c2ccc(NC(=O)COc3ccccc3)cc2)c1C,0.527
18,Cc1nc(NCCN)c(C#N)c2c1COC(C)(C)C2,-0.111
19,Cn1c(=NCC(O)COc2ccccc2)sc2ccccc21 (stereo not given),-0.57
20,COc1ccc(-c2nn3c(C4CCCCC4)nnc3s2)cc1OC,0.0164

# — PubChem BioAssay
